# For part of these data: Results with a measured potency or affinity are listed apart.
# What was measured:
# Set-up in all cases: scale not given: direction of the effect not stated beside the values
# [1] = target: Protein translocase subunit SecA (Escherichia coli (strain K12)) (UniProt P10408); assay: Assay to Identify E. coli SecA ATPase Inhibitors; type: functional; conditions: 30 µM
# [2] = target: T1, Ubiquitin-activating enzyme e1, putative (Leishmania donovani (strain BPK282A1)) (UniProt E9BSI1); assay: Leishmania donovani Ubiquitin Activating Enzyme (LdE1); type: functional; conditions: 30 µM
# T1 sequence (whole entry): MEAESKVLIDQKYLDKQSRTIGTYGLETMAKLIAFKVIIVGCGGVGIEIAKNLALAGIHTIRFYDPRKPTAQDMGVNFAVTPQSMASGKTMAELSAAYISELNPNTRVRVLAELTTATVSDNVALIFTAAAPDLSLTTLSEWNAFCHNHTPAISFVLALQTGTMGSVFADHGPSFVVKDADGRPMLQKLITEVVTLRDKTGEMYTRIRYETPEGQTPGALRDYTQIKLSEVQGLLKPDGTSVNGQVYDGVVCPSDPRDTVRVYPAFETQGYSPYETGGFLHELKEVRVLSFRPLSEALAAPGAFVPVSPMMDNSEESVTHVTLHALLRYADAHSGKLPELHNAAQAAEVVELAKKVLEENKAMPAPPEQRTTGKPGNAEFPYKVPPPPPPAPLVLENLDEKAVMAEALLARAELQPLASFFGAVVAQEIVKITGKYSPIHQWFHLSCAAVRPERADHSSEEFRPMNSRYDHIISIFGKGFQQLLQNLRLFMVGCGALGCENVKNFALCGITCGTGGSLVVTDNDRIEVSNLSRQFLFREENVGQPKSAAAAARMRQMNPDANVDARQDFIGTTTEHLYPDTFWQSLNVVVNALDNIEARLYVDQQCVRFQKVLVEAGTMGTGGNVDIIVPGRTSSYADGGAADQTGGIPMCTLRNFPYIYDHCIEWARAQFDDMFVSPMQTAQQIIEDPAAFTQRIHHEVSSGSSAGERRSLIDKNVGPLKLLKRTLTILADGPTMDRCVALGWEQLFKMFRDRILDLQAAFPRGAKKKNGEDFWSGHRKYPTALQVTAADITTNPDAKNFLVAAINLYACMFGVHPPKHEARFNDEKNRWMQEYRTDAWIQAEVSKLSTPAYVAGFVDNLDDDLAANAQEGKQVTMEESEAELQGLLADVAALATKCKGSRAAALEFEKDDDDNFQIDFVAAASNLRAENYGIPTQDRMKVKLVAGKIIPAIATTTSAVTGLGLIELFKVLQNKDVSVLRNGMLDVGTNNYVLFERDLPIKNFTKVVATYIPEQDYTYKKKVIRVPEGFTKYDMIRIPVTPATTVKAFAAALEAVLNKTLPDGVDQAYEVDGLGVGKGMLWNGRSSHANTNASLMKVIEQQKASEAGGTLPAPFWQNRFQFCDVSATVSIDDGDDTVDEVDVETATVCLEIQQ
# [3] = target: Sialic acid-binding Ig-like lectin 9 (Homo sapiens) (UniProt Q9Y336); assay: Hs-Siglec9 ALPHAscreen SOP 20170721; conditions: 10 µM
# Sequence of Sialic acid-binding Ig-like lectin 9 (Homo sapiens) (Q9Y336 whole entry): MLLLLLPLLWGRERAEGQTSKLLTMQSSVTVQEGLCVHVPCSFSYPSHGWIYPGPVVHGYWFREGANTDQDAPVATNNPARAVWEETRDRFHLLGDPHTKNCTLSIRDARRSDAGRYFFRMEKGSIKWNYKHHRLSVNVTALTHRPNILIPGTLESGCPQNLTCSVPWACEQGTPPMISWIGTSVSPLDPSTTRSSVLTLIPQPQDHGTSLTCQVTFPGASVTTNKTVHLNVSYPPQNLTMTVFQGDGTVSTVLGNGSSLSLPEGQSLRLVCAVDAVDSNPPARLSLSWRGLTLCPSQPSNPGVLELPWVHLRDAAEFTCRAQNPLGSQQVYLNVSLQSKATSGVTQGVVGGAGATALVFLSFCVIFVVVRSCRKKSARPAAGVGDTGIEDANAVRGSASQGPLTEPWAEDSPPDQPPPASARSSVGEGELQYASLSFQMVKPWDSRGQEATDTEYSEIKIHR
# Trypanosoma cruzi = assay: Trypanosoma cruzi phosphomannomutase and mannose-1-phosphate guanylyltransferase assay; type: functional; conditions: 10 µM
# [4] = target: T2, Arginase-2, mitochondrial (Homo sapiens) (UniProt P78540); assay: in vitro enzyme assay to detect the production of urea directly proportional to the activity of Arginase II; type: functional; conditions: 33.3 µM; also: in the data most compounds retested in dose-response had high values
# T2 sequence (whole entry): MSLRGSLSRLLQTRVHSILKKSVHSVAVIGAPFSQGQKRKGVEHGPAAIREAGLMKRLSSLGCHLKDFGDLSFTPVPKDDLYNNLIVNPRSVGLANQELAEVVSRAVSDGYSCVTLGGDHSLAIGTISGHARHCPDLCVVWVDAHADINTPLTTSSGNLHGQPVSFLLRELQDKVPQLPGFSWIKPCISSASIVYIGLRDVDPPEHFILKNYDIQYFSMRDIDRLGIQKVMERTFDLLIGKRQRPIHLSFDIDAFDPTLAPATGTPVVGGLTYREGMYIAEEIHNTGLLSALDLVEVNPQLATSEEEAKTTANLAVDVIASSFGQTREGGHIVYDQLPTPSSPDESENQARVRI
# [5] = target: T3, Proteasome subunit beta (Trypanosoma cruzi) (UniProt O96673); assay: Trypanosoma cruzi proteasome chymotrypsin-like activity (TcProtChymo) assay.; also: in the data most compounds retested in dose-response had high values; type: functional; conditions: 9.37 µM
# T3 sequence (whole entry): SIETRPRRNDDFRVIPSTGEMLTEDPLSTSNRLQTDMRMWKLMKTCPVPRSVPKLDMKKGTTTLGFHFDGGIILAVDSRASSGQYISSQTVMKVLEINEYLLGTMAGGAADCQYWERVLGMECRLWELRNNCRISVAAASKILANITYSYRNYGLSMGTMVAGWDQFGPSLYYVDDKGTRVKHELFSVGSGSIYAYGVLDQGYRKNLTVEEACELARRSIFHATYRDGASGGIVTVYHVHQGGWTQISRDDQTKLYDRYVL
# Homo sapiens = species: Homo sapiens; assay: To identify inhibition of the IFN signalling (Jak-Stat) pathway via expression of an eGFP reporter gene under the control of an IFN-stimulated response element (ISRE) containing MxA promoter.; type: functional; conditions: 30 µM
# [6] = target: T4, Tyrosyl-tRNA synthetase, putative (Trypanosoma cruzi (strain CL Brener)) (UniProt Q4DSP6); assay: Trypanosoma cruzi tyrosyl tRNA synthetase (TcYRS) _High Tyrosine SOP; type: functional; conditions: 30 µM; also: in the data most compounds retested in dose-response had high values
# T4 sequence (whole entry): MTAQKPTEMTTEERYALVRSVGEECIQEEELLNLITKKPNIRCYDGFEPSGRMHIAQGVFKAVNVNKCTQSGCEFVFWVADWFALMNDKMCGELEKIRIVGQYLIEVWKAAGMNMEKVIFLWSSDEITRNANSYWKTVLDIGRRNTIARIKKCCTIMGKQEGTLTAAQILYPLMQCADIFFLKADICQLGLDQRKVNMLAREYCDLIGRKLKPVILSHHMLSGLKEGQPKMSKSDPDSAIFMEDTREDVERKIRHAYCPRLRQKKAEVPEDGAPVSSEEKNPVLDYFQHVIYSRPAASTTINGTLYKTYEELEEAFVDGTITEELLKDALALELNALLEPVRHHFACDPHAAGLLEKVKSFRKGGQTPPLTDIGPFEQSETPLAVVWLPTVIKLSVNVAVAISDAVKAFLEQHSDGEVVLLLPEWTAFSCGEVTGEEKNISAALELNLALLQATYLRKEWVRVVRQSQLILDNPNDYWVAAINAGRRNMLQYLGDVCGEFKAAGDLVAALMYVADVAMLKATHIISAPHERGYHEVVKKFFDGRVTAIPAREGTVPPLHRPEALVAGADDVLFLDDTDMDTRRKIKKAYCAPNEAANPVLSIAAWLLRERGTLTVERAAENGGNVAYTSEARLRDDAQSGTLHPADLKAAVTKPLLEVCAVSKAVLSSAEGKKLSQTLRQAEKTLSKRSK
# [7] = target: T4, Tyrosyl-tRNA synthetase, putative (Trypanosoma cruzi (strain CL Brener)); assay: Trypanosoma cruzi tyrosyl tRNA synthetase (TcYRS) SOP; type: functional; conditions: 30 µM
# [8] = target: Chromo domain-containing protein 1 (Saccharomyces cerevisiae (strain ATCC 204508 / S288c) (Baker's yeast)) (UniProt P32657); assay: ScCHD-1 Enzyme Inhibition Assay; type: functional; conditions: 30 µM; also: in the data most compounds retested in dose-response had high values
# Sequence of Chromo domain-containing protein 1 (Saccharomyces cerevisiae (strain ATCC 204508 / S288c) (Baker's yeast)) (P32657 whole entry, the tested form may be a part): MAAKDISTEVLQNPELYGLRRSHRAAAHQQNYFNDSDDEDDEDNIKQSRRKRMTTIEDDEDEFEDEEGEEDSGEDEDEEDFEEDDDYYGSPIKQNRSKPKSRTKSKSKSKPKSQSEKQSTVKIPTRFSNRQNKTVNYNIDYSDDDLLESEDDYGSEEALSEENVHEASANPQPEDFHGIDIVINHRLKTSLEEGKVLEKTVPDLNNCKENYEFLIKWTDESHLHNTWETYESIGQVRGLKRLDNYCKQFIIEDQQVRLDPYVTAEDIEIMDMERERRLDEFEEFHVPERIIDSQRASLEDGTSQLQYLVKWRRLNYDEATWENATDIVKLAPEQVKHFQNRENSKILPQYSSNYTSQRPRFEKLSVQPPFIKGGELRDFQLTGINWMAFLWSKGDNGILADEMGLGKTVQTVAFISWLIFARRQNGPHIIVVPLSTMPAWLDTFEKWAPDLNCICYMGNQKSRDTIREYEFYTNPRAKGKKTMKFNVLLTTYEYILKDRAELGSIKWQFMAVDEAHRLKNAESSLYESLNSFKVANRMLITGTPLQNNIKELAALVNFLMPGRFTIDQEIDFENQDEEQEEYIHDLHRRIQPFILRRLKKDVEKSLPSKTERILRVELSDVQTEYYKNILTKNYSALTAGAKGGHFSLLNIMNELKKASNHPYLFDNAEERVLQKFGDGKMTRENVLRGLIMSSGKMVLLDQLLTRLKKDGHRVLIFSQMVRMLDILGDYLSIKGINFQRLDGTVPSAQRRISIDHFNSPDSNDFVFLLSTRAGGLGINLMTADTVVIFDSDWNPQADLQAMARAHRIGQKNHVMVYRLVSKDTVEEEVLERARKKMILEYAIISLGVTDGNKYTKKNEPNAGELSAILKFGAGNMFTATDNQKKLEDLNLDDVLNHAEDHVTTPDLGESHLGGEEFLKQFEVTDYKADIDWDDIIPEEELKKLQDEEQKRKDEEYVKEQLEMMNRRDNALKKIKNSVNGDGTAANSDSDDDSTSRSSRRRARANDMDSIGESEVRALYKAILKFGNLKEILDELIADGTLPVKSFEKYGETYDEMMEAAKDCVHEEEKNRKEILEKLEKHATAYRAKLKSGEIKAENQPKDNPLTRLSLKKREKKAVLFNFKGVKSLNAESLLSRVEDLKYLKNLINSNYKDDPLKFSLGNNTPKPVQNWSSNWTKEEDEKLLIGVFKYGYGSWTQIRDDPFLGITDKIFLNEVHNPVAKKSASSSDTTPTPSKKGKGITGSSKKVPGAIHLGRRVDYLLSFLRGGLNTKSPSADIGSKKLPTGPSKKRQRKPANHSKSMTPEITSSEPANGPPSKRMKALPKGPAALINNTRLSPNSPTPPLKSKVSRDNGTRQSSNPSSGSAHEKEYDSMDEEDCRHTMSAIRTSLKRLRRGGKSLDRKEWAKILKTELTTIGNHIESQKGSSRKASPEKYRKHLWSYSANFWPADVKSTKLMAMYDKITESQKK
# Sequence of Protein translocase subunit SecA (Escherichia coli (strain K12)) (P10408 whole entry): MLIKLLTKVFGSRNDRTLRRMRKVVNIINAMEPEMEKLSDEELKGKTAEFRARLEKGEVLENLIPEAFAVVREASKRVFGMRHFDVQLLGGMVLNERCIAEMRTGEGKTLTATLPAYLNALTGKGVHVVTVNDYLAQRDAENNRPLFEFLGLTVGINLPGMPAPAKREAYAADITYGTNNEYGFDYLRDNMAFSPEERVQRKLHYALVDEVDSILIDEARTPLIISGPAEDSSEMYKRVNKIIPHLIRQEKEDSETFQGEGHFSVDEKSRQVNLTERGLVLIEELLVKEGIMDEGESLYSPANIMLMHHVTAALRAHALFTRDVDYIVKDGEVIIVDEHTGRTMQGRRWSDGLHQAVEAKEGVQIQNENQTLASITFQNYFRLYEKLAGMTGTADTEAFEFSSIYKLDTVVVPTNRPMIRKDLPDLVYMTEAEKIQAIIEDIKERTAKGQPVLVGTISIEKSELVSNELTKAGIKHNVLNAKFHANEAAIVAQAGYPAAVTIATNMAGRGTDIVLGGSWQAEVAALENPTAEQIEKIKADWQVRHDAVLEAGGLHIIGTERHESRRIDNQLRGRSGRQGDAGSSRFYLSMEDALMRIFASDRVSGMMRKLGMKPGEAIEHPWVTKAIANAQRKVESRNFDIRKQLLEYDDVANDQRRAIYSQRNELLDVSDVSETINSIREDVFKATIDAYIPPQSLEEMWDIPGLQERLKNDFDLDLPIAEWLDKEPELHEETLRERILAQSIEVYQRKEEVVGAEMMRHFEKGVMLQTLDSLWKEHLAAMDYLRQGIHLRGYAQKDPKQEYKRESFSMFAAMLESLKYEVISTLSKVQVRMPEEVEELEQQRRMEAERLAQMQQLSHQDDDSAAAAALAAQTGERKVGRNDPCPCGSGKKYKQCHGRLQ
SMILES,Percent Effect [1] [%],Percent Effect [2] [%],Percent Effect [3] [%],Percent Effect (Trypanosoma cruzi) [%],Percent Effect [4] [%],Percent Effect [5] [%],Percent Effect (Homo sapiens) [%],Percent Effect [6] [%],Percent Effect [7] [%],Percent Effect [8] [%]
COCCc1noc(CN2CCCC2c2c(C)nn(C)c2C)n1 (stereo not given),-3.14,0,5.73,5.22,-0.887,3.14,-16.4,1.58,2.56,-6.66
COCCNC(=O)Nc1ccc(F)c(C(N)=O)c1,2.83,15.6,-5.71,-5.04,0.615,8.42,8.95,9.8,16.5,-12.2
CN1CCN(CC2CC2)C(=O)c2cnc(N3CCCCC3)nc21,-6.28,-45.3,3.74,-1.41,-3.99,-4.83,19,-2.63,-5.13,-2.64
O=C(NCc1cc(O)ncn1)C1CCOc2ccccc2C1 (stereo not given),-6.27,5.41,6.22,1.26,5.94,14.4,15.2,6.92,12.2,-2.81
Cc1ccc(CNC(=O)CN2CCCC(Cn3cncn3)C2)s1 (stereo not given),0.165,21.3,-6.68,3.61,3.99,22.3,-8.31,4.74,12.8,-11.2
Cc1noc(C)c1C(=O)NCc1ccc(N2CCOC(C)C2)nc1 (stereo not given),-2.58,21.3,-1.63,-0.402,-0.887,12.5,9.59,2.63,15.4,-13.6
CCOc1ccc(CN2CCN(C(=O)c3ccc(C)n3C)CC2)cc1,-2.75,5.33,3.18,1.41,-4.43,12.1,8.63,6.84,15.4,-10.5
COc1cccc(C(=O)NCCCN2CCc3ccccc3C2)c1OC,-0.301,-5.33,7.23,-2.81,1.77,-5.34,10.1,2.63,0,-4.32
COc1cc(N2CCCC(c3nccn3CCN(C)C)C2)nc(N)n1 (stereo not given),-9.14,2.7,4.84,3.59,4.54,4.62,5.13,7.98,17.1,11.6
CCC1c2ccsc2CCN1C(=O)NCCNc1ncccn1 (stereo not given),0.216,15.4,-5.88,6.29,6.15,9.3,10,6.22,22.9,-7.01
Cc1ccc(C(O)CNCCn2cccn2)cc1C (stereo not given),-4.43,2.67,5.78,0.803,1.33,2.97,4.85,3.68,7.69,-8.09
c1cnc(N2CCC3(CCN(CC4CC4)CC3)CC2)nc1,-6.61,3.9,-1.99,-2.82,-5.67,6.09,-6.66,5.79,12.8,-1.89
CC(NC(=O)N1CCN(CCc2ccccc2)CC1)c1nncn1C (stereo not given),-5.57,5.33,0.0136,3.41,0.444,7.55,13.6,2.63,-20.5,-8.2
Cc1ccc2oc(C(=O)N3CCc4nnc(N(C)C)cc4C3)cc2n1,-3.69,10.7,5.58,3.21,0.887,12.8,4.8,4.74,5.13,-10.7
c1ccc(OCc2nnc3n2CCN(CC2CCOCC2)C3)nc1,-2.49,1.3,-1.26,-1.07,-2.43,-0.0883,-3.47,0.526,-89.7,-2.56
Cn1cc(CNCC2Cn3nnc(-c4ccccc4)c3CO2)cn1 (stereo not given),-4.8,6.49,9.99,4.97,13,4.68,-2.48,2.63,10.3,19
c1ccc(CN2CCOCC3(CCN(C4CCOCC4)C3)C2)cc1 (stereo not given),-5.53,6.49,-8.07,-4.58,-3.24,22.9,8.96,3.68,10.3,-0.0594
COCCN1C(=O)CCC12CCN(C(=O)NC(C)C)CC2,-5.46,3.9,-2.04,-0.938,-0.457,-2.66,19.9,1.93,-10,-3.15
COc1cccc(-n2nnc(C(=O)N3CCCC3)c2C)c1,-0.683,10.3,-7.88,2.72,4.92,7.25,6.63,7.18,13.2,-3.38
COCC1CN(CC2CC2)Cc2nn(C)cc21 (stereo not given),-8.74,-1.3,-2.43,-6.91,2.02,10.5,4.75,1.58,-5.13,-3.01
CCc1ccc(O)c(C(=O)NC2CCN(S(=O)(=O)CC)CC2)c1,-6.37,17.9,-17.5,5.35,-4.92,10.2,20.5,1.44,22.9,-10.9
O=C(NCc1nn(-c2ccccc2)c2c1CCC2)NC1CC1,-4.01,2.56,9.31,0.469,2.05,2.65,-3.46,1.44,8.43,-1.68
COCC1CN(Cc2ccsc2)Cc2nn(C)cc21 (stereo not given),-4.97,6.49,-3.38,-7.11,2.83,20.9,13.5,3.68,0,2.62
COCCN1CCCN(C(=O)NC(C)Cn2cccn2)CC1 (stereo not given),0.234,15.6,-4.18,-8.77,4.3,10.9,14.4,5.88,11.8,-2.79
CN(C)C(=O)[C@@H]1CCO[C@@H]2CCN(Cc3ccc4c(c3)OCO4)C[C@@H]21,-3.73,11.7,-6.65,7.5,-4.86,10.9,0.999,3.68,2.56,2.41
CN1CC(=O)N(c2ccsc2)CC12CCN(C(=O)c1ccccc1)C2 (stereo not given),-4.65,11.7,-6.87,-3.99,3.64,12.6,-10.9,5.79,7.69,1.01
CCc1cnc(CN2CCC(N(C)Cc3noc(C4CC4)n3)C2)o1 (stereo not given),-3.48,0,-1.21,-2.24,4.3,0.175,5.76,0.98,-2.35,0.446
